This passage reports inhibition results from ChEMBL document CHEMBL3433997, “St. Jude Leishmania screening dataset” (2016).

In general, inhibition refers to the change of the read-out against control, counted positive when it falls.

What all share (assay type): functional
The target in experiment [1] is Solute carrier family 2, facilitated glucose transporter member 1 (Homo sapiens) (UniProt P11166). Description: ST_JUDE_LEISH: Cytotoxicity at 2uM final concentration against transgenic Leishmania Mexicana promastigotes LmGLUT1 that are glucose transport deficient and complemented with the human glucose transporter GLUT1. Activity is measured by DNA content using SYBR green in vitro.
Chain of Solute carrier family 2, facilitated glucose transporter member 1 (Homo sapiens) (P11166 whole entry): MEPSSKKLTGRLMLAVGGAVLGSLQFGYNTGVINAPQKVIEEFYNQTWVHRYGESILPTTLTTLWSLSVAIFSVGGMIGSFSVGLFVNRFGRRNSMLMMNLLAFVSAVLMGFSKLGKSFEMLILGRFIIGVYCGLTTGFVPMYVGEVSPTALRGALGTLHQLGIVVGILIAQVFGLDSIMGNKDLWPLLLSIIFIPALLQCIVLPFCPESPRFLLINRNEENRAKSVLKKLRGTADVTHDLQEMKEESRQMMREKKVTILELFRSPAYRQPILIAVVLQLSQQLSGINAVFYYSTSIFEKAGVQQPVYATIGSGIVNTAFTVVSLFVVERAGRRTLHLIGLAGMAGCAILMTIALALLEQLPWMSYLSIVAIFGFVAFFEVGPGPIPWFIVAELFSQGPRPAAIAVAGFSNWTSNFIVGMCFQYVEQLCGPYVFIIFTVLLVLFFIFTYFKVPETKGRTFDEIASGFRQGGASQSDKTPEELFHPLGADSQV

The target of experiment [2] is Hexose transporter 1 (Plasmodium falciparum) (UniProt O97467). Nature of the experiment: ST_JUDE_LEISH: Cytotoxicity at 2uM final concentration against transgenic Leishmania Mexicana promastigotes LmPfHT that are glucose transport deficient and complemented with the Plasmodium falciparum hexose transporter. Activity is measured by DNA content using SYBR green in vitro.

Experiment [3] deals with Glucose transporter (Leishmania mexicana) (UniProt O61059). Description: ST_JUDE_LEISH: Cytotoxicity at 2uM final concentration against transgenic Leishmania Mexicana promastigotes LmGT2 that are glucose transport deficient and complemented with the L. Mexicana glucose transporter 2. Activity is measured by DNA content using SYBR green in vitro.

Turning to `CCOc1ccccc1CCNC(C)Cc1ccc(C(=O)Nc2ccc(CC(C)NCCc3cccc(Cl)c3)cc2)cc1` (stereo not given), the inhibition in experiment [1] is 28%; in experiment [2] it was 34.1%; in experiment [3], 3.04%.

With `FC(F)(F)c1ccc(COc2cc(Cl)ccc2Cn2ccnc2)cc1`, the inhibition was determined as 14% in experiment [1], 9.99% in experiment [2] and 7.28% in experiment [3].

With `Cc1cc(N2CCCC2)nc(Nc2ccc(NC(=O)C(C)C)cc2)n1`, the inhibition in experiment [1] was 5.62%; in experiment [2] it was 2.73%; in experiment [3], -6.48%.

In the case of `O=C(CNC(=O)c1ccc(O)cc1)Nc1cccc(-c2cccc(-c3nc4cc(C(F)(F)F)ccc4[nH]3)c2)c1`, the inhibition in experiment [1] was 3.81%; in experiment [2] it was 4.39%; in experiment [3], 2.15%.

Consider `COc1ccc(C=NN=c2cc(C)[nH]c3c(C)cccc23)c2ccccc12`, for which the inhibition turned out to be 1.53% in experiment [1], 1.31% in experiment [2] and 5.67% in experiment [3].

Take `CCOc1ccc(N(CC)S(=O)(=O)c2cc(Br)cc3c2N(C(=O)C2CC2)CC3)cc1`: the values for the inhibition in experiment [1], in experiment [2] and in experiment [3] were 2.96%, 2.04% and 1.74%, respectively.

For `CCOC(=O)c1cccc(NC(=O)Nc2cc(C)nc3ccccc23)c1`, the values for the inhibition in experiment [1], in experiment [2] and in experiment [3] were 9.1%, 6.21% and 5.11%, respectively.

In the case of `Cc1noc(-c2cccs2)c1C(=O)NC(C)c1cccc2ccccc12` (stereo not given), the inhibition in experiment [1] was -0.34%; in experiment [2], 0.45%; in experiment [3], 0.18%.

Regarding `Oc1ccc2[nH]c(-c3cccs3)nc2c1CN1CCC(O)(c2ccccc2)CC1`, the values for the inhibition in experiment [1], in experiment [2] and in experiment [3] were 10.6%, 5.23% and 9.03%, respectively.

Consider `CCOC(=O)c1c(C)n(-c2ccccc2)c2ccc(O)cc12`, for which the values for the inhibition in experiment [1], in experiment [2] and in experiment [3] were -0.44%, 2.67% and 0.95%, respectively.

As to `CC(NC(=O)c1ccc(O)c(-c2ccc(Cl)c(Cl)c2)c1)C(=O)NCCN1CCOCC1` (stereo not given), the inhibition is 1.85% in experiment [1], 2.13% in experiment [2] and 3.62% in experiment [3].

On to `COc1ccc(-c2csc(C(=O)NC3CCC(N4CCC(c5ccccc5C)CC4)CC3)c2)cc1` (stereo not given), for which the results for the inhibition in experiment [1], in experiment [2] and in experiment [3] were 3.25%, 4.24% and 3.51%, respectively.

Consider `O=c1cc(NCCCNCc2cc3c(Cl)cccc3s2)[nH]c2ccccc12`, for which the inhibition in experiment [1] was -1.61%; in experiment [2], -0.8%; in experiment [3], -2.02%.

As to `Cc1cnn(-c2cccc(C(=O)NC3CCC(CCN4CCc5ccc(C#N)cc5CC4)CC3)c2)c1` (stereo not given), the inhibition in experiment [1] was 1.35%; in experiment [2] it was 6.24%; in experiment [3], -0.22%.

With `COc1ccc2nccc([C@@H](O)CN3CCC(NC(=O)C(c4ccsc4)N4CCN(c5ccccc5OC)CC4)CC3)c2c1` (stereo not given in full), the inhibition in experiment [1] was found to be 1.93%; in experiment [2] it was 1.41%; in experiment [3] it was 0.49%.

As to `FC(F)(F)c1ccc2[nH]ccc(=NN=Cc3cccnc3)c2c1`, the inhibition in experiment [1] was found to be 1.46%; in experiment [2], 1.75%; in experiment [3] it was 5.22%.

`COc1ccc(-n2ccnc2)cc1CNC1CCN(CC2Cn3c(=O)ccc4ccc(F)c2c43)CC1` (stereo not given): the inhibition in experiment [1] was 4.7%; in experiment [2], 4.54%; in experiment [3], 5.24%.

Consider `O=C(Nc1ccc(Cl)cc1)c1ccc(S(=O)(=O)NCC2CCN(CC3CCCCC3)CC2)cc1`, for which the inhibition in experiment [1] was 2.97%; in experiment [2] it was 1.04%; in experiment [3], 1.4%.

Regarding `O=C(Nc1ccc(OC2CCN(Cc3ccc(F)cc3)CC2)c(Cl)c1)c1cccs1`, the figures for the inhibition in experiment [1], in experiment [2] and in experiment [3] were 2.99%, 0.38% and 8.58%, respectively.

`Cc1[nH]c(C)c(-c2ccc(Nc3ccc(C(F)(F)F)cn3)cc2)c(=O)c1Br`: the inhibition came to 2.7% in experiment [1], 5.96% in experiment [2] and 3.17% in experiment [3].

With `O=C(/C=C/c1ccc(Cl)c(Cl)c1)NCCCCCN1CCCN(C(=S)Nc2ccc(Cl)cc2)CC1`, the inhibition in experiment [1] stood at 1.38%; in experiment [2] it was 1.56%; in experiment [3], 1.57%.

Turning to `Cc1cc(CN2CC[C@H](NC(=O)c3ccc(Cl)c(Cl)c3)C2)ccc1OCCCN(C)C`, the inhibition was -2.61% in experiment [1], -3.17% in experiment [2] and -2.57% in experiment [3].

As to `COc1cc(NC(=O)c2cccs2)c(OC)cc1NC(=O)Nc1cccc(Cl)c1`, the inhibition stood at 3.28% in experiment [1], 3.25% in experiment [2] and 2.28% in experiment [3].

As to `Cc1cc2nc(-c3ccc(OCC(=O)NCc4ccc(C(C)(C)C)cc4)cc3)[nH]c2cc1C`, the results for the inhibition in experiment [1], in experiment [2] and in experiment [3] were 6.86%, 7.11% and 6.35%, respectively.

In the case of `CCCCCN1CCC(NC(=O)c2ccc(C(=O)Nc3ccc(C(C)C)cc3)cc2)C1` (stereo not given), the inhibition in experiment [1] came out at 1.74%; in experiment [2], 1.41%; in experiment [3] it was 1.46%.

Take `O=C(NC1CCN(Cc2ccccc2)CC1)c1ccc(-c2nc3cc(Cl)c(Cl)cc3[nH]2)c(F)c1`: the inhibition in experiment [1] was found to be 10.3%; in experiment [2] it was 9.26%; in experiment [3], 9.86%.

Take `CC(C)(C)c1ccc(-c2nnc(N)nc2N)cc1`: the inhibition in experiment [1] was found to be 1.1%; in experiment [2], 0.43%; in experiment [3], 0.09%.

With `COc1ccc(CN2CCCN(Cc3cccc(C(=O)Nc4ccc(C)c(F)c4)c3)CC2)cc1`, the inhibition in experiment [1] is 0.27%; in experiment [2] it was -1.26%; in experiment [3], 1.49%.

`O=C(Nc1ccccc1C(F)(F)F)Nc1nn(Cc2c(F)cccc2Cl)cc1Br`: the inhibition came out at 5.53% in experiment [1], 4.7% in experiment [2] and 3.18% in experiment [3].

Take `Nc1ccnc2ccc(NC(=O)CCCCCc3ccccc3)cc12`: the inhibition stood at 1.43% in experiment [1], 0.96% in experiment [2] and 1.99% in experiment [3].

For the molecule `Cc1cc(N2CCOCC2)nc(Nc2ccc(NC(=O)Nc3ccc(F)cc3)cc2)n1`, the inhibition in experiment [1] was -0.56%; in experiment [2], -2.91%; in experiment [3], 1.66%.

With `Cc1ccccc1CCNC(=O)c1ccc(N2CCN(c3ccncc3)CC2)nc1`, the values for the inhibition in experiment [1], in experiment [2] and in experiment [3] were 3.94%, 1.96% and 0.46%, respectively.

In the case of `N#Cc1ccc(S(=O)(=O)N2C(c3cccc([N+](=O)[O-])c3)C(C(=O)c3ccccc3)N(C3CCCCC3)C2c2cccc([N+](=O)[O-])c2)cc1` (stereo not given), the inhibition was determined as 7.88% in experiment [1], 7.58% in experiment [2] and 7.58% in experiment [3].

Regarding `NC(=O)c1cc(-c2ccccc2)cc2c(C3CCC(NCc4ccccc4)C3)c[nH]c12` (stereo not given), the values for the inhibition in experiment [1], in experiment [2] and in experiment [3] were 0.91%, 1.64% and 0.8%, respectively.

Turning to `COc1ccc2[nH]ccc(=NN=CC=Cc3ccccc3)c2c1`, the inhibition was -0.13% in experiment [1], 2.19% in experiment [2] and -3.26% in experiment [3].
